# Experimental data published in PubChem BioAssay (NCI).
# About 83,000 compounds went through this panel and 20% of them were active in at least one assay; those are over-represented in the sample as a whole.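 Testing used 96-well plates and a 48-hour single-concentration exposure. Example: -40 means 40% of the starting cells died.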 Unmarked numbers belong to inactive results. Activity calls are given as the source filed them. Rule for the calls: active = growth percent below 10; inactive = the rest.
# Experiments:
# Assay in all cases: NCI-60 one-dose screen, 48 h (100 = growth as untreated, 0 = no growth, -100 = all killed)
# Conditions in all cases: 10 µM
# HT29 colon = test system: HT29 colon
# SNB-75 CNS = test system: SNB-75 CNS
# SNB-19 CNS = test system: SNB-19 CNS
# U251 CNS = test system: U251 CNS
# PC-3 prostate = test system: PC-3 prostate
# SK-MEL-5 melanoma = test system: SK-MEL-5 melanoma
# UACC-62 melanoma = test system: UACC-62 melanoma
# LOX IMVI melanoma = test system: LOX IMVI melanoma
# SK-MEL-28 melanoma = test system: SK-MEL-28 melanoma
# SK-MEL-2 melanoma = test system: SK-MEL-2 melanoma
# EKVX NSCLC = test system: EKVX NSCLC
# SN12C renal = test system: SN12C renal
# UO-31 renal = test system: UO-31 renal
# TK-10 renal = test system: TK-10 renal
# ACHN renal = test system: ACHN renal
# CAKI-1 renal = test system: CAKI-1 renal
# A498 renal = test system: A498 renal
# CCRF-CEM leukemia = test system: CCRF-CEM leukemia
# MOLT-4 leukemia = test system: MOLT-4 leukemia
# HCT-15 colon = test system: HCT-15 colon
SMILES,growth (HT29 colon),growth (SNB-75 CNS),growth (SNB-19 CNS),growth (U251 CNS),growth (PC-3 prostate),growth (SK-MEL-5 melanoma),growth (UACC-62 melanoma),growth (LOX IMVI melanoma),growth (SK-MEL-28 melanoma),growth (SK-MEL-2 melanoma),growth (EKVX NSCLC),growth (SN12C renal),growth (UO-31 renal),growth (TK-10 renal),growth (ACHN renal),growth (CAKI-1 renal),growth (A498 renal),growth (CCRF-CEM leukemia),growth (MOLT-4 leukemia),growth (HCT-15 colon)
CC(C)CCN(CCCNc1c2c(nc3cc(Cl)ccc13)CCCC2)CCC(C)C,23%,84.4%,90.6%,59.4%,56.8%,57.8%,82.8%,51%,83.4%,103%,54.4%,71.6%,27.2%,78.1%,92.4%,56.5%,59%,61.6%,47%,–
NS(=O)(=O)c1ccc(N2N=C(c3ccc(-c4ccccc4)cc3)CC2c2ccc(Cl)cc2)cc1 (centres undefined),–,99.8%,86.5%,75.7%,43.2%,86.8%,51.1%,87.2%,96.8%,95.5%,–,67.4%,72.1%,112%,80.4%,78.7%,87.4%,74.4%,70.6%,60.9%
CCCc1c(CC)c(=N)c2ccccc2n1C,–,73.4%,95.1%,43.2%,67.4%,19.2%,-3.76% (active),1.08% (active),-80.8% (active),37.3%,–,72.5%,38.3%,74.4%,65.8%,39.8%,42.4%,9.26% (active),0.122% (active),10.7%
COCCOC(=O)NC(=O)Nc1ccc(/C(=N/O)c2ccc(Cl)cc2)cc1,–,19.9%,31.4%,17.9%,26.1%,-17.2% (active),15.7%,22.5%,69.1%,18.7%,29.6%,–,36.8%,62.6%,39%,30.6%,–,–,9.91% (active),9.7% (active)
CCOC(=O)c1cc2c(n1Cc1ccccc1)-c1oncc1CC2,–,89.2%,86.2%,95.6%,76.2%,73.5%,75.8%,–,89.8%,85.7%,77%,98.6%,25.4%,101%,82.1%,36.5%,48.4%,53.1%,25.2%,65.3%
COc1c(-c2c3sc(=O)[nH]c3nc3c2c(=O)[nH]n3C(C)C)cc2c(c1OC)OCO2,–,92.7%,98.7%,97.9%,92.6%,102%,99.4%,92.3%,112%,85.3%,–,95.5%,78.9%,98.7%,91.4%,93.3%,57.2%,95%,94.5%,99.6%
O=C(C=P(c1ccccc1)(c1ccccc1)c1ccccc1)c1ccc(Br)cc1,–,90.9%,98.6%,97.1%,41.7%,96.6%,67.5%,73.4%,109%,94.3%,–,96.5%,53.7%,95%,78.7%,84.3%,64.3%,55%,0.436% (active),95.2%
Oc1[nH]c2ccccc2c1/C=c1/cc2c(c(-c3ccc(C(F)(F)F)cc3)n1)=Nc1ccccc1-2,–,63.4%,82.7%,60.1%,34.9%,–,77%,60.5%,52.8%,55.3%,52.1%,79.1%,56.1%,56.9%,32%,48.4%,62.6%,–,29.6%,49.4%
COc1ccc2oc(=O)cc(C(c3ccc[nH]3)c3ccc[nH]3)c2c1,–,29.6%,22.1%,-7.61% (active),20.3%,–,30.7%,7.59% (active),37.7%,5.1% (active),32.7%,–,–,26.4%,17.3%,15.2%,-8.63% (active),11.3%,6.26% (active),9.01% (active)
CCc1c(C)[nH]c(=O)c(C(N)=O)c1C#N,–,99.9%,90.1%,99.4%,99.4%,103%,88.4%,–,114%,96.3%,103%,–,93.5%,91.9%,102%,96.3%,–,99%,107%,95.4%
COc1ccc(-c2[nH]ncc2-c2cc(OC)c(OC)c(OC)c2)cc1,–,49.1%,44.5%,6.25% (active),11.8%,-22.1% (active),35.2%,27.8%,37.2%,-2.39% (active),–,20.8%,11.6%,44.7%,14.8%,6.08% (active),-19.9% (active),2.66% (active),-6.22% (active),10.3%
Cc1ccc(/C=C2\CN(Cc3cn(CCNc4ccnc5cc(Cl)ccc45)nn3)C/C(=C\c3ccc(C)cc3)C2=O)cc1,-45.1% (active),18.1%,-29.8% (active),-73.7% (active),-32.4% (active),-90.5% (active),-58.4% (active),-82.9% (active),-83.5% (active),-27.5% (active),–,-63.4% (active),-78.8% (active),29.9%,-16.9% (active),-13.6% (active),-81.1% (active),11.7%,-10.4% (active),–
Cn1cnc([N+](=O)[O-])c1Sc1nnc(-c2ccccc2)c(-c2ccccc2)n1,74.8%,100%,109%,77.7%,95.5%,106%,64.3%,67.8%,76%,73%,119%,72.2%,55.3%,48.1%,65.9%,-7.14% (active),97.9%,8.92% (active),41%,–
COC(=O)[C@]12CC[C@@H](C)[C@H](C)[C@@H]1C1=CC[C@@H]3[C@@]4(C)C[C@@H](O)[C@H](O)[C@@](C)(CO)[C@@H]4[C@H](O)C[C@@]3(C)[C@]1(C)CC2,-90.5% (active),-37.7% (active),-23.4% (active),-94.6% (active),-34.5% (active),-95.8% (active),-64% (active),-93% (active),-48.4% (active),-88.2% (active),-33.1% (active),–,-52.2% (active),-56.9% (active),-48.3% (active),0.468% (active),-80.2% (active),-43.7% (active),-51.9% (active),–
Cc1nn2c(/C=C3/C(=O)Nc4ccc(Cl)cc43)c(-c3ccccc3)nc2s1,35.1%,-35.4% (active),82.4%,34.8%,32.3%,26.3%,39.3%,–,29.2%,32.7%,–,52.7%,29.6%,6.61% (active),30.1%,53.4%,–,50.7%,57.2%,–
CCOC(=O)CNC(=O)Nc1ccc(Oc2ccc(NC(=O)NCC(=O)OCC)cc2)cc1,107%,74.4%,104%,93.8%,–,97.1%,92.4%,91.9%,91%,115%,–,94.7%,83.2%,114%,102%,95.1%,–,89.4%,107%,–
